Assay outcomes deposited in PubChem BioAssay by National Center for Advancing Translational Sciences (NCATS).
NS1 inh – qHTS Assay for Inhibitors of Influenza NS1 Protein Function; Potency, µM (top dose mostly 46.1 µM), without a hit: at the highest dose activity, positive = more growth; hit rate 0.4% among 270,000; calls by dose curve; also: potency is read from the fitted curve at half-maximal effect; actives are rising curves; nearly all actives have a fitted effect of over 50% in size
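Read-out: OD600 growth recovery of NS1-expressing budding yeast. Cells grown overnight at 30C in -URA glucose medium, washed, resuspended and diluted 1:100 in 2% galactose assay medium, pH 6.0. Same strain lacking NS1 served as positive control.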
Cycloheximide cs – Cycloheximide Counterscreen for Small Molecule Inhibitors of Shiga Toxin; cell reporter, cycloheximide protein synthesis inhibition counterscreen; max response, %; hit rate 12% among 300,000; in the data active = max response mostly above about 13%, no sharp cut-off; inactive = mostly below about 14%; also: read at 38.3 µM for the half of the compounds with a filed dose; 0% is about no effect
Shiga toxin inh – A qHTS for Small Molecule Inhibitors of Shiga Toxin. AID 2315, 2010. Vero cells, Shiga toxin protein synthesis inhibition reporter. inhibition, % at 38.7 µM. hit rate 9.2% among 290,000; in the data active = inhibition mostly above about 28%, no sharp cut-off; inactive = mostly below about 43%; also: 0% is about no effect
Pf growth 96h – Primary qHTS for delayed death inhibitors of the malarial parasite plastid, 96 hour incubation. AID 504834, 2011. hit rate 6.9% among 320,000. Potency, µM (highest dose often 28.7 µM), for inactives: at the top dose activity change, negative = inhibition, actives largely listed as inhibitors. P. falciparum luciferase reporter growth, 96 h; also: potency is read from the fitted curve at half-maximal effect; % is scaled to controls: 0 for no effect and ±100 for the full control effect
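Compounds incubated with erythrocytes infected by luciferase-expressing P. falciparum (2% hematocrit, 0.05% parasitemia final) for 96 hours, 37 C in 5% CO2. Growth inhibition scored as decreased luciferase luminescence.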
Pf growth 48h – Primary qHTS for delayed death inhibitors of the malarial parasite plastid, 48 hour incubation. P. falciparum luciferase growth in erythrocytes, 48 h. Potency, µM (doses to about 28.7 µM), for the others: at the highest dose activity change, negative = inhibition, hits mostly inhibitors. hit rate 5.9% among 310,000. AID 504832, 2011; also: potency is read from the fitted curve at half-maximal effect; % is scaled to controls: 0 for no effect and ±100 for the full control effect
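Luciferase-expressing P. falciparum in infected erythrocytes (2% hematocrit, 0.1% parasitemia final) in RPMI 1640/0.5% Albumax were exposed to compound for 48 hours at 37 C, 5% CO2; growth read as luminescence.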
SARS PLP yeast – qHTS of Yeast-based Assay for SARS-CoV PLP; S. cerevisiae expressing SARS-CoV PLpro, growth rescue; Potency, µM (titrated, usually from 32.9 µM), without a hit: at the top dose activity, positive = growth rescue, hits mostly activators; hit rate 0.19% among 330,000; AID 485353, 2010; calls by dose curve; also: potency is read from the fitted curve at half-maximal effect; 0% is about no effect; nearly all actives have a fitted effect of over 55% in size
* = called active by the depositor; ? = inconclusive; · = no result shown. Sampled rows, rich in hits. Any-hit rate of the full collection: about 21%. Unless noted, calls follow the shape of the dose curve; as a rule, active = well fitted inhibition curve with a large enough effect; inconclusive = small, poorly fitted or top-dose-only effect, or another doubt; inactive = no such curve, though single readings can be large or run the other way.

SMILES | NS1 inh | Cycloheximide cs | Shiga toxin inh | Pf growth 96h | Pf growth 48h | SARS PLP yeast
Cc1ccsc1C(=O)N/N=C/c1ccc2c(c1)OCO2 | -14% | 42* | 78* | 413% | 414% | -33%
c1ccc2cc(Sc3ncnc4c3oc3ccccc34)ccc2c1 | -1% | -4 | -6 | 87% | 7% | 1%
COc1ccc(-n2ncc3c(NCc4ccco4)ncnc32)cc1 | -21% | 39* | 90* | 262% | 87% | 2%
CCn1cnc2cc(NC(=O)c3cccs3)ccc21 | -8% | 28* | 67* | 143% | 66% | -2%
O=C(CN1C(=O)c2ccccc2C1=O)NCCc1c[nH]c2ccccc12 | 11% | -5 | -8 | 5.2µM* | -2% | -1%
O=C1c2ccccc2-c2nnc(-c3ccccc3)cc21 | -32% | 19* | 72* | ? | 2.6µM* | -6%
O=C1CC(c2ccccc2)CC(O)=C1C=Nc1ccccc1 (stereo not drawn) | · | 30* | 92* | 24% | -16% | -3%
CC(C)C(=O)Nc1ccc(S(=O)(=O)N2CCC(c3nc4ccccc4[nH]3)CC2)cc1 | · | · | · | ? | ? | 1%
CSc1nnc(CCNS(=O)(=O)c2ccc(Br)cc2)n1C | 6% | -5 | -8 | 26% | 6% | 11%
CC(C)n1cc(/C=C2\NC(=O)N(c3cccc(Cl)c3)C2=O)c2ccccc21 | 3% | 8 | -12 | ? | · | -2%
Cn1c(C(=O)NCC2CCCO2)cc2c(=O)n(C)c3ccccc3c21 (stereo not drawn) | -5% | -3 | 11 | ? | 13% | -2%
COc1ccc(S(=O)(=O)c2c(O)c3ccc(C(=O)Nc4ccccc4)cc3[nH]c2=O)cc1 | 12% | -4 | -3 | ? | 25% | -3%
Cc1ccc(S(=O)(=O)NCC2CCC(C(=O)O)CC2)cc1 (stereo not drawn) | -6% | 7 | 7 | -7% | 1% | -6%
CCOc1ccc(S(=O)(=O)NCCC(=O)OCC(=O)Nc2cc(C)on2)cc1 | -9% | 1 | -6 | 91% | 17% | -1%
CCS(=O)(=O)Nc1cccc(C2=NN(S(C)(=O)=O)C(c3ccccc3)C2)c1 (stereo not drawn) | · | 17 | 3 | 38% | 10% | -3%
O=C(NCCc1ccccc1)c1ccccc1NC(=O)C1CCCO1 (stereo not drawn) | 1% | 30* | 67* | ? | 101% | -1%
Cc1cccc(NC(=O)CN2CCN(C(=O)c3oc4c(Cl)cccc4c3C)CC2)c1C | · | · | · | ? | ? | -1%
CSc1nc(N2CCOCC2)c2c3c(sc2n1)CCCC3 | -58% | -4 | -5 | 4% | ? | -2%
CCCCCCCCNc1ncnc2ccccc12 | -153% | 2 | -1 | 5.2µM* | · | -27%
O=C(NC12CC3CC(CC(C3)C1)C2)c1cccc(OC(F)F)c1 | -17% | 42* | 72* | -11% | ? | -5%
Cc1cc(C(=O)N/N=C/C(Cl)=C/c2ccccc2)c(C)o1 | -4% | 27* | 43* | 10µM* | 9.3µM* | 1%
COCCCNC(=S)NNC(=O)c1ccc2c(c1)OCO2 | ? | 0 | -1 | ? | 97% | -12%
COc1ccc(CCNC(=O)c2cc3ccccc3oc2=O)cc1 | -47% | 29* | 34* | 0% | 13% | -7%
Cc1nc(/C(N)=N/OC(=O)c2ccc(Cl)cc2)c(C(F)(F)F)o1 | -37% | 46* | 46* | 44% | 38% | -1%
COc1ccc(CCN2C(=O)CC(NNC(=O)c3ccccc3Br)C2=O)cc1OC (stereo not drawn) | -4% | -5 | -3 | -21% | -14% | 7%
SMILES | NS1 inh | Cycloheximide cs | Shiga toxin inh | Pf growth 96h | Pf growth 48h | SARS PLP yeast
CN(CC(=O)NCc1ccccc1)S(=O)(=O)c1cnc[nH]1 | -2% | 1 | -8 | 14% | · | 5%
Cc1ccc(S(=O)(=O)N2CCN(C(=O)NCc3ccc(C(=O)O)cc3)CC2)cc1 | 12% | -2 | -7 | 4% | 18% | 6%
CCC(Sc1nc2ccc(N)cc2s1)C(=O)Nc1nccs1 (stereo not drawn) | 13% | 15 | 11 | -15% | · | 8%
COCCCNC(=O)C(C#N)c1nc2ccccc2nc1N1CCCC1 (stereo not drawn) | 3% | -4 | -15 | 7.4µM* | 8.3µM* | 5%
O=C(NCC1COc2ccccc2O1)C1CCN(S(=O)(=O)c2cccc3nsnc23)CC1 (stereo not drawn) | -12% | -2 | -6 | ? | 1% | 2%
O=C(Cn1cncn1)N/N=C/c1ccccc1O | 1% | 9.9* | 34 | 13% | -20% | 11%
Cc1cccc(NC(=O)c2cc(S(=O)(=O)NCc3ccco3)ccc2F)c1C | -4% | 47* | 63* | 2% | -14% | 9%
O=C(CN(Cc1ccco1)Cc1ccco1)Nc1cc(S(=O)(=O)N2CCCCC2)ccc1Cl | · | · | · | ? | 13µM* | -5%
O=C(Nc1ccc(Cl)cc1)Nc1ccc(N2CCC(C(F)(F)F)CC2)nc1 | -3% | -4 | -3 | 5% | 7% | 1%
CCOC(=O)C1=C(C)NC2=C(C(=O)c3ccccc32)C1c1ccc([N+](=O)[O-])o1 (stereo not drawn) | 0% | 12 | 17 | ? | 13µM* | 0%
CC(C)CC(=O)c1c[nH]c(C(=O)NCc2cccnc2)c1 | · | 1 | -7 | ? | 10µM* | -1%
Cc1cc(C)c2sc(NC(=O)C3=COCCO3)nc2c1 | -35% | 60* | 120* | 55% | 18% | -18%
CCCCn1cnc2c1c(=O)n(CC(=O)c1cc(C)n(C)c1C)c(=O)n2CC(C)C | -2% | -1 | -20 | 12µM* | · | -5%
COc1ccc(N2C(=O)C3CCCN3C2c2cccc(C)c2)cc1 (stereo not drawn) | ? | -5 | -17 | ? | · | 6%
CC(C)CC(C(=O)OCC(=O)c1c(N)n(C)c(=O)n(C)c1=O)N1C(=O)c2ccccc2C1=O (stereo not drawn) | -27% | -1 | -8 | -29% | -14% | 7%
CC1(C)CC(=O)C(C2C3=C(CC(C)(C)CC3=O)Oc3c(Br)cc(Br)cc32)=C(O)C1 (stereo not drawn) | 9% | -1 | 8 | 0% | 19% | -1%
O=C(Nc1nnc(SCc2ccc(Cl)cc2)s1)C1CC(=O)N(Cc2ccccc2)C1 (stereo not drawn) | 5% | -3 | -14 | 5% | 20% | 18%
COc1ccc(N2CCN(CCCNC(=O)C(=O)c3c(C)n(C)c4ccccc34)CC2)cc1 | 3% | 0 | -7 | 15µM* | ? | -1%
CCOC(=O)c1ccc2c(c1)n(CC)c(/C=C/Nc1ccccc1)[n+]2CC | -4% | -4 | -14 | ? | ? | -3%
